Assay results as given in PubChem BioAssay (EPA / NIEHS).
Active and inactive are the calls of the source. The calls were made as follows: active = hit-call score of the fitted dose curve at least 0.9, where 1 is the maximum; inactive = score below 0.9.

Key:
[1] = ATG_CRE_CIS: Attagene CIS-FACTORIAL HepG2 Assay for human cAMP Responsive Element (CRE) binding protein 3 (AID 2282926); conditions: HepG2 CRE cis-reporter, Attagene multiplexed mRNA; actives raise or lower the signal
In short: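 We dosed HepG2 cells bearing multiple cis-promoter reporter units for 24 h and measured reporter mRNA by RT-PCR with capillary electrophoresis detection. Bidirectional concentration-response fitting used DMSO as negative control.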

[2] = molecular target: CCAAT/enhancer-binding protein beta (Homo sapiens) (UniProt P17676); assay: ATG_C_EBP_CIS: Attagene CIS-FACTORIAL HepG2 Assay for human CCAAT/Enhancer Binding Protein (C/EBP) beta (AID 2282927); conditions: HepG2 Attagene cis-factorial transcription factor reporter; actives raise or lower the signal
In short: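 HepG2, transient MRTU transfection, 24 h treatment. RT-PCR plus CE fluorescence; DMSO negative control, bidirectional fit.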

[3] = ATG_CMV_CIS: Attagene CIS-FACTORIAL HepG2 Assay for human CMV (Internal Marker) (AID 2282928); conditions: HepG2 CMV promoter reporter, transcription factor profiling; actives raise or lower the signal;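 also: endpoint acts as a background internal control marker rather than a target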
In short: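 After transient transfection of HepG2 with reporter transcription units driven by cis-regulatory promoters, cells receive test chemical for 24 h. Labeled reporter amplicons, digested with HpaI, are sized and quantified by capillary electrophoresis against DMSO.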

[4] = ATG_DR4_LXR_CIS: Attagene CIS-FACTORIAL HepG2 Assay for human Liver X Receptor (LXR), DR4 submotif (AID 2282929); conditions: HepG2 Attagene DR4 cis-reporter, mRNA transcription; actives raise or lower the signal
In short: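 HepG2 cells were transiently transfected with multiple cis-regulated reporter units and dosed for 24 hours. The DR4 reporter mRNA was quantified by RT-PCR, 6-FAM labelling and capillary electrophoresis. Bidirectional fits used DMSO as baseline.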

[5] = molecular target: Aryl hydrocarbon receptor (Homo sapiens) (UniProt P35869); assay: ATG_Ahr_CIS: Attagene CIS-FACTORIAL HepG2 Assay for human Aryl Hydrocarbon Receptor (Ahr) (AID 2282930); conditions: HepG2 AhR cis-factorial reporter transcription; actives raise or lower the signal
In short: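 Endogenous factor activity is tracked through cis-promoter reporter units transfected into HepG2 cells. Transcript levels at 24 h are read by fluorescent RT-PCR and capillary electrophoresis, with activity in either direction scored relative to DMSO.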

[6] = ATG_AP_1_CIS: Attagene CIS-FACTORIAL HepG2 Assay for human Activator Protein 1 (AP-1) (AID 2282931); conditions: HepG2 Attagene cis-factorial AP-1 reporter mRNA; actives raise or lower the signal
In short: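 HepG2 cells transiently transfected with cis-element-driven reporter transcription units, dosed for 24 hours. Reporter mRNA measured by RT-PCR, 6-FAM labelling, HpaI digestion and capillary electrophoresis. Bidirectional fitting against DMSO baseline.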

[7] = ATG_AP_2_CIS: Attagene CIS-FACTORIAL HepG2 Assay for human Activator Protein 2 (AP-2) (AID 2282932); conditions: HepG2 AP-2 cis-reporter, Attagene transcription factor profiling; actives raise or lower the signal
In short: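 HepG2 cells transiently transfected with cis-element reporter units and exposed for 24 h. Reporter mRNA measured by RT-PCR, FAM labelling, HpaI digestion and capillary electrophoresis. Changes in either direction fitted relative to DMSO.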

[8] = ATG_BRE_CIS: Attagene CIS-FACTORIAL HepG2 Assay for human Bone Morphogenetic Protein (BMP) Response Element (BRE) (AID 2282933); conditions: HepG2 BMP response element reporter, Attagene transcription factor profiling; actives raise or lower the signal
In short: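 Read-out: reporter mRNA induction quantified by RT-PCR and capillary electrophoresis after 24 h chemical exposure of transfected HepG2 cells. Endogenous factor activity on the BMP response element; gain or loss fitted against DMSO baseline.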

[9] = molecular target: Retinoic acid receptor alpha (Homo sapiens) (UniProt P10276); assay: ATG_DR5_RAR_CIS: Attagene CIS-FACTORIAL HepG2 Assay for human Retinoic Acid Receptor Alpha (RARE), DR5 submotif (AID 2282934); conditions: HepG2 Attagene cis-factorial RARE DR5 reporter, mRNA; actives raise or lower the signal;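 as to AC50: reporter responds to endogenous RAR alpha beta and gamma in HepG2 not RARA alone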
In short: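 After 24 h of chemical exposure, transiently transfected HepG2 cells were lysed for total RNA; the DR5-regulated reporter transcript was quantified via RT-PCR and capillary electrophoresis, with activity fitted bidirectionally against DMSO.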

[10] = molecular target: Transcription factor E2F1 (Homo sapiens) (UniProt Q01094); assay: ATG_E2F_CIS: Attagene CIS-FACTORIAL HepG2 Assay for human E2F Transcription Factor 1 (AID 2282935); conditions: HepG2 Attagene cis-reporter, E2F reporter RNA transcripts; actives raise or lower the signal
In short: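 Endogenous E2F1 activity read through cis-promoter reporter units transfected into HepG2. After 24 h compound treatment, reporter mRNA measured by RT-PCR, HpaI digestion and capillary electrophoresis. Bidirectional fit versus DMSO.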

[11] = ATG_E_Box_CIS: Attagene CIS-FACTORIAL HepG2 Assay for human Enhancer Box (E-box) (AID 2282936); conditions: HepG2 E-box cis-reporter transcription, actives raise or lower the signal
In short: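 HepG2 cells transiently transfected with multiplexed cis-element reporter units, dosed 24 h; reporter mRNA quantified by RT-PCR, 6-FAM labelling, HpaI digestion and capillary electrophoresis. E-box (USF1) signal fitted bidirectionally vs DMSO.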

[12] = ATG_EGR_CIS: Attagene CIS-FACTORIAL HepG2 Assay for human Early Growth Response 1 (EGR1) (AID 2282938); conditions: HepG2 Attagene CIS-FACTORIAL EGR reporter mRNA; actives raise or lower the signal
In short: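 HepG2 cells transiently transfected with cis-element-driven multiplexed reporter units, dosed for 24 h. EGR1-element reporter mRNA quantified by RT-PCR, 6-FAM labelling, HpaI digestion and capillary electrophoresis; bidirectional fit versus DMSO.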

[13] = ATG_M_19_CIS: Attagene CIS-FACTORIAL HepG2 Assay for M19 Transcription Factor (Internal Marker) (AID 2282939); conditions: HepG2 Attagene CIS-FACTORIAL M19 internal marker reporter; actives raise or lower the signal
In short: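 Readout: fluorescent reporter-transcript fragments by capillary electrophoresis after RT-PCR. Human HepG2 liver cells carried transfected MRTU constructs reporting endogenous transcription-factor activity; exposure 24 h. Gain or loss of signal fitted relative to DMSO.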

[14] = ATG_ERE_CIS: Attagene CIS-FACTORIAL HepG2 Assay for Estrogen Response Element (ERE) (AID 2282940); conditions: HepG2 ERE cis-reporter, Attagene RNA transcript; actives raise or lower the signal
In short: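 Readout: reporter mRNA induction by RT-PCR, FAM-labelled primer extension, HpaI digestion and capillary electrophoresis, 24 h after dosing transfected HepG2 cells. Endogenous transcription factors act on cis-element-regulated reporters. Gain or loss fitted against DMSO.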

[15] = ATG_Ets_CIS: Attagene CIS-FACTORIAL HepG2 Assay for human Erythroblast Transformation Specific (ETS) (AID 2282941); conditions: HepG2 ETS cis-reporter transcription, actives raise or lower the signal
In short: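 Human HepG2 hepatoma cells were transiently transfected with promoter-driven reporter constructs and treated for 24 hours. Reporter transcripts were quantified by RT-PCR with fluorescent primer extension; bidirectional curve fitting used DMSO as reference.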

[16] = molecular target: Hepatocyte nuclear factor 3-beta (Homo sapiens) (UniProt Q9Y261); assay: ATG_FoxA2_CIS: Attagene CIS-FACTORIAL HepG2 Assay for human Forkhead box A2 (FOXA2) (AID 2282942); conditions: HepG2 cis-reporter transcription factor activity, 24 h; actives raise or lower the signal
In short: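 HepG2 transiently transfected with a multiplexed cis-promoter reporter library read endogenous FOXA2 activity. After 24 h compound exposure, reporter mRNA was quantified by RT-PCR, HpaI digestion and capillary electrophoresis. Bidirectional fit against DMSO.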

[17] = ATG_FoxO_CIS: Attagene CIS-FACTORIAL HepG2 Assay for human Forkhead box O (FoxO) (AID 2282943); conditions: HepG2 Attagene cis-reporter, FoxO element, mRNA; actives raise or lower the signal
In short: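 Transfected HepG2 reporter cells exposed to test chemical for 24 h; reporter RNA measured by reverse transcription, PCR and fluorescent capillary electrophoresis; curves fitted for increases and decreases against DMSO.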

[18] = ATG_GATA_CIS: Attagene CIS-FACTORIAL HepG2 Assay for human GATA Binding Protein (AID 2282944); conditions: HepG2 GATA cis-element reporter, Attagene multiplex mRNA; actives raise or lower the signal
In short: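 Read-out: fluorescent reporter mRNA fragments resolved by capillary electrophoresis after RT-PCR. Human liver HepG2 cells carried transiently transfected cis-regulated reporter constructs; chemicals incubated 24 h; gain or loss of signal fitted relative to DMSO.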

[19] = ATG_GLI_CIS: Attagene CIS-FACTORIAL HepG2 Assay for human Zinc Finger Protein GLI1 (AID 2282945); conditions: HepG2, Attagene cis-factorial reporter mRNA, GLI element; actives raise or lower the signal
In short: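 Transiently transfected HepG2 cells report endogenous transcription factor activity via cis-element-driven reporter units. After 24 h compound exposure, reporter mRNA was measured by RT-PCR with capillary electrophoresis; bidirectional fitting against DMSO baseline.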

[20] = ATG_M_61_CIS: Attagene CIS-FACTORIAL HepG2 Assay for M61 Transcription Factor (Internal Marker) (AID 2282937); conditions: HepG2 Attagene CIS-FACTORIAL M61 internal marker reporter; actives raise or lower the signal
In short: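 HepG2 cells transiently transfected with multiplexed cis-promoter reporter units reporting endogenous transcription factor activity, measured 24 h after dosing. Reporter mRNA quantified by RT-PCR and capillary electrophoresis; bidirectional fit against DMSO baseline.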

Measured: AC50

Chain of Retinoic acid receptor alpha (Homo sapiens) (P10276 whole entry, looked up): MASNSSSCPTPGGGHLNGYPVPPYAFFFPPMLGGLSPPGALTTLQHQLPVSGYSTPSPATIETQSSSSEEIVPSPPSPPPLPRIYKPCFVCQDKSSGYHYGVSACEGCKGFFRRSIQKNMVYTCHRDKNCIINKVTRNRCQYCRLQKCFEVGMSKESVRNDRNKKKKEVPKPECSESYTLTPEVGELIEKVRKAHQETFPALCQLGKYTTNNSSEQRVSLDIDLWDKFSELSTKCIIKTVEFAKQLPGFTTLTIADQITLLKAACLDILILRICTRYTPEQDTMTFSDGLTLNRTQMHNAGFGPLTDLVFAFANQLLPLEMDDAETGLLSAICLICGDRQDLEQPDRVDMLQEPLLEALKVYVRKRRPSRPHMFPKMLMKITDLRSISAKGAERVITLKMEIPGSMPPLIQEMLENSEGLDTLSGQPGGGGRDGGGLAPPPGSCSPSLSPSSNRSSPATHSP
Chain of Aryl hydrocarbon receptor (Homo sapiens) (P35869 whole entry, looked up): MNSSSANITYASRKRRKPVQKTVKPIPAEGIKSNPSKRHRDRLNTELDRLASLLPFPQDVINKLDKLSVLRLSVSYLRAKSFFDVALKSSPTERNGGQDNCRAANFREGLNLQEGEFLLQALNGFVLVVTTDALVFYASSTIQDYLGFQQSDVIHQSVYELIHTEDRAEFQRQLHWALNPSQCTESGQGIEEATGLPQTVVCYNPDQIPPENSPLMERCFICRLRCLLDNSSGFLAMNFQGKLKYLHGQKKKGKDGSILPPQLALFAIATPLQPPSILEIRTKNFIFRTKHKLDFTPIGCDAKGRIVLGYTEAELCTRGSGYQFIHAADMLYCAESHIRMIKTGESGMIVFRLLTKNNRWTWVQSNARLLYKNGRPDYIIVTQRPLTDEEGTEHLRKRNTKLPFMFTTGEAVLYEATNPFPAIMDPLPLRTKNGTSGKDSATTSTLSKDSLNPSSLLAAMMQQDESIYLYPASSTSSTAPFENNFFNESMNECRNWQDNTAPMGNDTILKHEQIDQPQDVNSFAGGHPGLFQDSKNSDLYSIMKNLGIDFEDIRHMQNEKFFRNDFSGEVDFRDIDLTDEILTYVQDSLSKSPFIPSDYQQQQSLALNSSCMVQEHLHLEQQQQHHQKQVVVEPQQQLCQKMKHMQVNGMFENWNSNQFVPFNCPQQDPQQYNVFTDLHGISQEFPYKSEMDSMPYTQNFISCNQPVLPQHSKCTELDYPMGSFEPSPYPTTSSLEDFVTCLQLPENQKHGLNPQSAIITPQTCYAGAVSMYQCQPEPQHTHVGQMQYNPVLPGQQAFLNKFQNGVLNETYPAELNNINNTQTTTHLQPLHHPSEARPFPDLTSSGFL
Chain of CCAAT/enhancer-binding protein beta (Homo sapiens) (P17676 whole entry, looked up): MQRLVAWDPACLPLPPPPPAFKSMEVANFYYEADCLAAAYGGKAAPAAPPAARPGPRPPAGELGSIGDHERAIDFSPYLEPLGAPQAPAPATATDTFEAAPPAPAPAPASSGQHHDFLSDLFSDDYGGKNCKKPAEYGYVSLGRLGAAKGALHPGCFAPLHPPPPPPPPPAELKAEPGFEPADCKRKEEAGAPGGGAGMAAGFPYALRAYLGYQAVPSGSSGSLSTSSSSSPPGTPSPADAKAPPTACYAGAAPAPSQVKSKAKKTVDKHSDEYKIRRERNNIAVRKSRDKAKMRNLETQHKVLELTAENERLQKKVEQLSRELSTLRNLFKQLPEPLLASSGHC
Chain of Transcription factor E2F1 (Homo sapiens) (Q01094 whole entry, looked up): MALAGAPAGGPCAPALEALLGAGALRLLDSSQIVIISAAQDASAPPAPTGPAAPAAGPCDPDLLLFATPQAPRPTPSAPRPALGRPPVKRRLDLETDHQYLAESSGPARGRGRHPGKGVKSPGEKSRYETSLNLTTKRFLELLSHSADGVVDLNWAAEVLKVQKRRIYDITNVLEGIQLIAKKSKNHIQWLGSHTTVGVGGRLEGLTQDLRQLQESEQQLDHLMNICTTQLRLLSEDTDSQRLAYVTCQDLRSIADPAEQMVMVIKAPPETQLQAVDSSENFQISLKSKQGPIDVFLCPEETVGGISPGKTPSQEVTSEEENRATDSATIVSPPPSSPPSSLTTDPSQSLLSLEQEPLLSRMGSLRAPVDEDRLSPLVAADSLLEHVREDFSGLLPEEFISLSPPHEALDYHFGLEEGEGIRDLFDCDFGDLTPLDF
Chain of Hepatocyte nuclear factor 3-beta (Homo sapiens) (Q9Y261 whole entry, looked up): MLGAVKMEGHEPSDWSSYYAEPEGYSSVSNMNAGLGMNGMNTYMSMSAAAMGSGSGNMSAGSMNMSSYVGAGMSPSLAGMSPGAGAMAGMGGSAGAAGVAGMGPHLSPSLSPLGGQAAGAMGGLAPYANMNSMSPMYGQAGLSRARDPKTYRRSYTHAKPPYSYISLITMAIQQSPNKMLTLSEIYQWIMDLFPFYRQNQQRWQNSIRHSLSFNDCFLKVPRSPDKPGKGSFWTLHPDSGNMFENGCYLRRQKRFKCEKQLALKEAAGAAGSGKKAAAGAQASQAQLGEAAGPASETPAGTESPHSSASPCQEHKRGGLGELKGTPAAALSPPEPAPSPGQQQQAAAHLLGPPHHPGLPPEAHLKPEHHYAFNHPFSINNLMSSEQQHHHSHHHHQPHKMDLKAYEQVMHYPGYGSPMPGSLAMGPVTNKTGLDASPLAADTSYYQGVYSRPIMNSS

CC(C)=CCCC(C)C=O (centres undefined)
not listed: [20]
inactive: all other assays above

O=CC1CC1
active: [5] 0.119 µM
not listed: [10] | [18]
inactive: all other assays above

CC/C=C\CCOC(=O)CCCCC
not listed: [20]
inactive: all other assays above

O=C(O)Cc1c(Cl)ccc(Cl)c1Cl
not listed: [20]
inactive: all other assays above

O=S(=O)(O)c1cc(S(=O)(=O)O)c2ccc3c(S(=O)(=O)O)cc(S(=O)(=O)O)c4ccc1c2c43
not listed: [16] | [18]
inactive: all other assays above

CCCCCCCC/C=C\CCCCCCCC(=O)OCCO
active: [1] 50 µM | [2] 69 µM | [4] 50 µM | [6] 50 µM | [9] 59.4 µM
not listed: [20]
inactive: all other assays above

CCCCCCC(O)CO (centres undefined)
not listed: [16] | [20]
inactive: all other assays above

COCCCOCCCOC
not listed: [20]
inactive: all other assays above

CCCCCCOC(=O)C(C)CC (centres undefined)
not listed: [10]
inactive: all other assays above

NC(=O)NNC(N)=O
not listed: [10]
inactive: all other assays above

O=c1c2ccccc2oc2ccccc12
active: [14] 26.4 µM
not listed: [10] | [16]
inactive: all other assays above

CNC(=S)N(C)C
not listed: [20]
inactive: all other assays above

CC1=NN(c2cc(S(=O)(=O)O)ccc2Cl)C(=O)C1N=Nc1ccccc1 (centres undefined)
active: [5] 0.541 µM
not listed: [10]
inactive: all other assays above

Cc1ccc(C2OC[C@@H]3OC(c4ccc(C)cc4)O[C@H]([C@H](O)CO)[C@@H]3O2)cc1 (some centres undefined)
active: [6] 142 µM
not listed: [20]
inactive: all other assays above

CC(=O)Oc1ccc(C(C)=O)cc1
not listed: [16] | [20]
inactive: all other assays above

CCC(CO)CO
not listed: [10]
inactive: all other assays above
